# Assay results as given in PubChem BioAssay (NCATS).
# Several values for one entry are separate records, joined by “and”; a condition that tells them apart may be missing. Equal values may be shown once. Unmarked numbers belong to inactive results. Results filed as inconclusive are left out. A call without a number means that no potency is given here. Activity calls are given as the source filed them. Unless noted, calls follow the shape of the dose curve; as a rule, active = well fitted curve in the direction sought with a large enough effect; inconclusive = small, poorly fitted or top-dose-only effect, or another doubt; inactive = no such curve, though single readings can be large; an effect the other way counts as inactive or inconclusive.
# Experiments:
# [1] = biological target: Mitogen-activated protein kinase 10 (Mus musculus) (UniProt Q61831); experiment: JNK3 AlphaScreen Assay (AID 530; active = well fitted curve in either direction with a large enough effect, not every such curve was filed as active;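 also: kinase came from lysate of stimulated human HepG2 cells; signal reports phosphorylation of biotinylated GST-cJun 1-79 at Ser73 with 10 µM ATP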)
# Method in brief: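 Room-temperature AlphaScreen kinase assay; pre-activated HepG2 lysate as JNK3 source, biotin-GST-cJun(1-79) substrate, 10 uM ATP, compound 15 min preincubation.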
# [2] = Cell Viability - N2a (AID 540); details: N2a mouse neuroblastoma cell viability; activity change, negative = cytotoxicity: at 92.2 µM (top of the series);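 also: cells exposed to compound for 40 h at 37 °C; nearly all actives have a fitted effect of over 45% in size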
# Method in brief: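 First, 1500 N2a cells per well incubate 5 hr at 37 °C; next, compounds are added and incubated 40 hr at 37 °C; finally CellTiter-Glo is added and luminescence read after 20 min, with AC50 derived by Hill modeling.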
# [3] = Cell Viability - NIH 3T3 (AID 541); details: NIH 3T3 cell viability, qHTS; activity change, negative = cytotoxicity: at 92.2 µM (top of the series);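 also: cells exposed to compound for 40 hours; nearly all actives have a fitted effect of over 25% in size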
# Method in brief: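 AC50 values reflect concentration-dependent loss of intracellular ATP in NIH 3T3 cells after 40 hr treatment in complete culture medium, quantified by luciferase-based luminescence.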
# [4] = Cell Viability - HUV-EC-C (AID 542);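 also: cells exposed to compound for 40 hours; nearly all actives have a fitted effect of over 35% in size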
# Method in brief: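 Decrease in cellular ATP, quantified by luciferase luminescence, reflects toxicity in normal human vascular endothelial HUV-EC-C cells given compound for 40 hr in complete culture medium. Values are AC50s from concentration-response curves.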
# [5] = Cell Viability - H-4-II-E (AID 543);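 also: cells exposed to compound for 40 hours; nearly all actives have a fitted effect of over 35% in size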
# Method in brief: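 Here, cytotoxicity is measured in the rat hepatoma line H-4-II-E as loss of intracellular ATP after 40 hr compound treatment, detected by luciferase luminescence.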
# [6] = Cell Viability - Renal Proximal Tubule (AID 545);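 also: cells exposed to compound for 40 hours; nearly all actives have a fitted effect of over 40% in size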
# Method in brief: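 Primary rat renal proximal tubule cells (1000/well) were treated with compounds for 40 hr at 37 °C in complete medium. Intracellular ATP was measured by CellTiter-Glo luminescence, and AC50 values came from Hill-equation fits of concentration-response data.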
# [7] = Cell Viability - Mesenchymal (AID 546);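 also: cells exposed to compound for 40 hours before reading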
# Method in brief: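 AC50 values reflect the drop in intracellular ATP in a human kidney mesenchymal line derived from normal glomeruli. Treatment lasts 40 hr at 37 °C in complete medium, and the signal comes from CellTiter-Glo luminescence.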
# [8] = Cellular Toxicity (caspase-3) HepG2 (AID 654);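 also: cells exposed to compound for 16 hours before reading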
# Method in brief: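 qHTS, HepG2, 1500 cells/well, complete medium; cpd 16 h 37 °C; Caspase-Glo 3/7, 20 min RT; lum. Norm: DMSO vs 100 uM tamoxifen; AC50 Hill fit.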
# [9] = Cellular Toxicity (caspase-3) HUV-EC-C (AID 656)
# Method in brief: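 HUV-EC-C endothelial cells, 1000/well, were pre-incubated 5 hr at 37°C, then exposed to compounds for 16 hr at 37°C. Caspase-Glo 3/7 luminescence was read after 20 min at room temperature. AC50 came from Hill fits, normalized to DMSO and 100 uM tamoxifen.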
# [10] = Cellular Toxicity (caspase-3) SHSY5Y (AID 657)
# Method in brief: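 SH-SY5Y human neuroblastoma cells (1500/well) were treated with compounds for 16 h at 37 °C, then Caspase-Glo 3/7 luminescence was read after 1 h at room temperature. Data normalized to DMSO and 10 uM staurosporine; AC50 from Hill fits.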
# [11] = Cellular Toxicity (caspase-3) BJ (AID 658)
# Method in brief: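 Readout: Caspase-Glo 3/7 luminescence increase in BJ cells after 16 hr treatment at 37 °C. Staurosporine and tamoxifen served as positive controls; AC50 values came from Hill modelling of data normalized to DMSO and 10 uM staurosporine.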
# [12] = Cellular Toxicity (caspase-3) MRC-5 (AID 659)
# Method in brief: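 Concentration-dependent caspase 3/7 activation is measured in human normal lung fibroblasts (MRC-5) following 16-hour treatment. AC50 values come from standard Hill-equation modeling of luminescence normalized to DMSO and 10 uM staurosporine.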
# [13] = Cellular Toxicity (caspase-3) Mesangial (AID 660);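 also: combined caspase 3 and 7 activity read by Caspase-Glo luminescence; cells exposed to compound for 16 h before the caspase read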
# Method in brief: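 Concentration-response qHTS: compound-induced rise in caspase 3/7 luminescence in human mesangial cells after 16 h, normalized to DMSO and 100 uM tamoxifen controls.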
# [14] = Cellular Toxicity (caspase-3) SK-N-SH (AID 661)
# Method in brief: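 Caspase 3/7 activation is measured as a luminescence increase from aminoluciferin released by substrate cleavage in SK-N-SH cells after 16 hr compound treatment; values are AC50 from concentration-response curves.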
# [15] = Cellular Toxicity (caspase-3) H-4-II-E (AID 663);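 also: cells exposed to compound for 16 hr before readout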
# Method in brief: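 Apoptosis induction is scored as increased luminescence from caspase 3/7 substrate cleavage in rat hepatoma H-4-II-E cells exposed to compound for 16 hr. Activity is scaled between DMSO and 100 uM tamoxifen.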
# [16] = Cellular Toxicity (caspase-3) Hek293 (AID 664); details: HEK293 caspase-3 activation; caspase-3 activation: at 92.2 µM (top of the series), DMSO = 0%, 100 µM tamoxifen = 100%;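 also: cells exposed to compound for 16 h at 37 °C before readout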; also: potency is read from the fitted curve at half-maximal effect
# Method in brief: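 Activation of caspase-3/7 is measured as increased luminescence from cleaved peptide-aminoluciferin substrate in HEK293 cells treated 16 hours at 37 °C. AC50 values come from Hill-equation fits of concentration-response data.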
# [17] = Cellular Toxicity (caspase-3) NIH 3T3 (AID 666);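 also: caspase signal read after 16 h compound exposure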
# Method in brief: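 Concentration-response qHTS in NIH 3T3 mouse fibroblasts scores caspase-3/7 activation as rising luminescence after 16 hr compound exposure. Signals are scaled between DMSO-only and 100 uM tamoxifen.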
# [18] = biological target: Glucocorticoid receptor (Homo sapiens) (UniProt P04150); experiment: GR-GFP Redistribution (AID 450;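 active = compounds whose dose series gives a full or clear partial fitted curve of increased nuclear translocation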; also: potency is read from the fitted curve at half-maximal effect); details: U2OS GR-GFP nuclear translocation, laser cytometry, 2 h
# [19] = biological target: Glucocorticoid receptor (Homo sapiens) (UniProt P04150); experiment: GR-EFC Redistribution (AID 451; calls by dose curve; also: potency is read from the fitted curve at half-maximal effect); details: CHO-K1 GR-EFC translocation, beta-gal luminescence, 2 h
# Method in brief: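 Translocation of GR-ED fusion to nuclear EA restores b-gal, read by luminescence after 1 h room-temperature detection. Engineered CHO-K1 biosensor cells, 1,000/well, exposed 2 h at 37 C to titrations up to 46 uM final.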
# [20] = biological target: 3',5'-cyclic-AMP phosphodiesterase 4B (Homo sapiens) (UniProt Q07343); experiment: qHTS Assay for Inhibitors of PDE-IV (AID 607; active = well fitted activation curve with a large enough effect in the main read-out, with a control signal flat, not every such curve was filed as active)
# Method in brief: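 ACTOne HEK293 cells carry a modified cAMP-gated CNG channel and express endogenous PDE4; plated 1000 cells/well, compounds up to 22.9 uM final. Membrane-potential dye fluorescence (ex 535/em 590) was read; parental cells received 10 uM forskolin + 100 uM RO 20-1724.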
# Sequence of 3',5'-cyclic-AMP phosphodiesterase 4B (Homo sapiens) (Q07343 whole entry, looked up): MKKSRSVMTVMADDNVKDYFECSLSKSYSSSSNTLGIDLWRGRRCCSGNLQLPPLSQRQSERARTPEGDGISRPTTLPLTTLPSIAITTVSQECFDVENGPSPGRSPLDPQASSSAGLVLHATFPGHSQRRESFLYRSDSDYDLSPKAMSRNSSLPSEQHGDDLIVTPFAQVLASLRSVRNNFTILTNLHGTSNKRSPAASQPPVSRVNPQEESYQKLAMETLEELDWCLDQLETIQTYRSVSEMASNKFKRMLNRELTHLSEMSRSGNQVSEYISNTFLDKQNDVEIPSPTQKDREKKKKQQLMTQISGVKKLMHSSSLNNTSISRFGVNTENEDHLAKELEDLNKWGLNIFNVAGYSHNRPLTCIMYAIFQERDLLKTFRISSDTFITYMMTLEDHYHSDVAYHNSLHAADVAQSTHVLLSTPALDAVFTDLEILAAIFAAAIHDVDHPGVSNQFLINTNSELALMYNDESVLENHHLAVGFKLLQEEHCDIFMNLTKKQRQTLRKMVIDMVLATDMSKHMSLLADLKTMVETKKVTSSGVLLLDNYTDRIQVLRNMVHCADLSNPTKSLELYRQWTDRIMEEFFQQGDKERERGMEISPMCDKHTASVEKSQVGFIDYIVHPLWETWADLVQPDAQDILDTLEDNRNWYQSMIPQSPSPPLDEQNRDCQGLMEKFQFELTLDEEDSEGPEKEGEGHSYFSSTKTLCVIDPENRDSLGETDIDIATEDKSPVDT
# Sequence of Glucocorticoid receptor (Homo sapiens) (P04150 whole entry, looked up, the tested form may be a part): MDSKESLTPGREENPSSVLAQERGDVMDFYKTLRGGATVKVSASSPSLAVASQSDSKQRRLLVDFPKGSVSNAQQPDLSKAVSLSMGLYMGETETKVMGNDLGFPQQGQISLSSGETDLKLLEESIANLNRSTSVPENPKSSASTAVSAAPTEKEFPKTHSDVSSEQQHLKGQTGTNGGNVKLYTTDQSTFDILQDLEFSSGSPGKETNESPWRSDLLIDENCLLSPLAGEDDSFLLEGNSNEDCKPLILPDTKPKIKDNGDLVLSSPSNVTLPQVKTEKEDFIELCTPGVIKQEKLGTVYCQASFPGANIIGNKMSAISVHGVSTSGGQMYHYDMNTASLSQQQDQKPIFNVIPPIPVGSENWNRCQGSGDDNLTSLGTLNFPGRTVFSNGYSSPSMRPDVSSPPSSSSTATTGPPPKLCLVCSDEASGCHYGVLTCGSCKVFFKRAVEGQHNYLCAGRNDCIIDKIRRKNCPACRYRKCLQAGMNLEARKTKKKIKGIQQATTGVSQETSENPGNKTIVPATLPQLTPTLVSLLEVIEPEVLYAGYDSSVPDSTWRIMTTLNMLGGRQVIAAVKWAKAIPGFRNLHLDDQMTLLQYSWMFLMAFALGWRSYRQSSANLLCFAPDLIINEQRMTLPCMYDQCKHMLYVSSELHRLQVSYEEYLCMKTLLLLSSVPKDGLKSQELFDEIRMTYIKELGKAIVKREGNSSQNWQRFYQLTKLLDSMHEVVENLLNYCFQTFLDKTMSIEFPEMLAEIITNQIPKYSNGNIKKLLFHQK
smiles,measurement,setting,value
Nc1ccn([C@H]2CC[C@@H](CO)O2)c(=O)n1,outcome,[1],inactive
same,"activity change, negative = cytotoxicity",[2],-5.12%
same,Potency,[3],inactive
same,outcome,[4],inactive
same,Potency,[5],inactive
same,Potency,[6],inactive
same,outcome,[7],inactive
same,outcome,[8],inactive
same,outcome,[9],inactive
same,outcome,[10],inactive
same,outcome,[11],inactive
same,outcome,[12],inactive
same,outcome,[13],inactive
same,Potency,[14],inactive
same,outcome,[15],inactive
same,Potency,[16],inactive
same,outcome,[17],inactive
CN(C)C(=N)N=C(N)N,Potency,[18],> 20.6 µM
same,Potency,[19],> 20.6 µM
same,outcome,[1],inactive
same,Potency,[20],inactive
CCCCc1oc2ccccc2c1C(=O)c1cc(I)c(OCCN(CC)CC)c(I)c1,outcome,[1],inactive
Cc1cnc(C(=O)NCCc2ccc(S(=O)(=O)NC(=O)NC3CCCCC3)cc2)cn1,outcome,[1],inactive
same,Potency,[20],inactive
COC(=O)Nc1nc2ccc(C(=O)c3cccs3)cc2[nH]1,Potency,[18],> 46 µM and > 20.6 µM
same,Potency,[19],> 46 µM and > 20.6 µM
same,outcome,[1],inactive
same,Potency,[20],inactive
Cc1cn([C@H]2C=C[C@@H](CO)O2)c(=O)[nH]c1=O,outcome,[1],inactive
same,"activity change, negative = cytotoxicity",[2],11.8% and 9.96%
same,Potency,[3],inactive
same,outcome,[4],inactive
same,Potency,[5],inactive
same,Potency,[6],inactive
same,outcome,[7],inactive
same,outcome,[8],inactive
same,outcome,[9],inactive
same,outcome,[10],inactive
same,outcome,[11],inactive
same,outcome,[12],inactive
same,outcome,[13],inactive
same,Potency,[14],inactive
same,outcome,[15],inactive
same,Potency,[16],inactive
same,outcome,[17],inactive
Cc1ccc(-c2cc(C(F)(F)F)nn2-c2ccc(S(N)(=O)=O)cc2)cc1,outcome,[1],inactive
same,"activity change, negative = cytotoxicity",[2],-43.6%
same,"activity change, negative = cytotoxicity",[3],-132% (active)
same,outcome,[4],inactive
same,outcome,[7],inactive
same,outcome,[8],inactive
same,outcome,[9],inactive
same,outcome,[10],inactive
same,outcome,[11],inactive
same,outcome,[12],inactive
same,Potency,[14],inactive
same,Potency,[16],inactive
same,outcome,[17],inactive
O=C(CCCN1CCC(O)(c2ccc(Cl)cc2)CC1)c1ccc(F)cc1,outcome,[1],inactive
same,Potency,[20],inactive
NC12CC3CC(CC(C3)C1)C2,Potency,[18],> 46 µM and > 20.6 µM
same,Potency,[19],> 46 µM and > 20.6 µM
same,outcome,[1],inactive
same,Potency,[20],inactive
Nc1c2c(nc3ccccc13)CCCC2,outcome,[1],inactive
same,"activity change, negative = cytotoxicity",[2],-21.2%
same,Potency,[3],inactive
same,outcome,[4],inactive
same,Potency,[6],inactive
same,outcome,[7],inactive
same,outcome,[8],inactive
same,outcome,[9],inactive
same,outcome,[10],inactive
same,outcome,[11],inactive
same,outcome,[12],inactive
same,outcome,[13],inactive
same,Potency,[14],inactive
same,outcome,[15],inactive
same,Potency,[16],inactive
same,outcome,[17],inactive
Clc1ccc2c(c1)C(N1CCNCC1)=Nc1ccccc1O2,Potency,[18],> 46 µM and > 20.6 µM
same,Potency,[19],> 46 µM and > 20.6 µM
same,outcome,[1],inactive
same,Potency,[20],inactive
CC(C)NCC(O)c1ccc(O)c(O)c1 (stereo not given),outcome,[1],inactive
same,"activity change, negative = cytotoxicity",[2],0.719%
same,Potency,[3],inactive
same,outcome,[4],inactive
same,Potency,[5],inactive
same,Potency,[6],inactive
same,outcome,[7],inactive
same,outcome,[8],inactive
same,outcome,[9],inactive
same,outcome,[10],inactive
same,outcome,[11],inactive
same,outcome,[12],inactive
same,outcome,[13],inactive
same,Potency,[14],inactive
same,outcome,[15],inactive
same,Potency,[16],inactive
same,outcome,[17],inactive
COc1ccc(CCN(C)CCCC(C#N)(c2ccc(OC)c(OC)c2)C(C)C)cc1OC (stereo not given),outcome,[1],inactive
same,"activity change, negative = cytotoxicity",[2],-16.5%
same,outcome,[4],inactive
same,Potency,[6],inactive
same,outcome,[7],inactive
same,outcome,[8],inactive
same,outcome,[9],inactive
same,outcome,[10],inactive
same,outcome,[11],inactive
same,outcome,[12],inactive
same,outcome,[13],inactive
same,Potency,[14],inactive
same,outcome,[15],inactive
same,Potency,[16],inactive
same,outcome,[17],inactive
Nc1nnc(-c2cccc(Cl)c2Cl)c(N)n1,outcome,[1],inactive
O=c1c(O)c(-c2ccc(O)c(O)c2)oc2cc(O)cc(O)c12,Potency,[20],inactive
Cc1cc(C(C)(C)C)cc(C)c1CC1=NCCN1,Potency,[18],> 46 µM and > 20.6 µM
same,Potency,[19],> 46 µM and > 20.6 µM
same,outcome,[1],inactive
same,Potency,[20],inactive
NCCc1cnc[nH]1,Potency,[18],> 46 µM
same,Potency,[19],> 46 µM
same,outcome,[1],inactive
same,Potency,[20],inactive
CC(COc1ccccc1)N(CCCl)Cc1ccccc1 (stereo not given),Potency,[18],> 20.6 µM
same,outcome,[1],inactive
same,"activity change, negative = cytotoxicity",[2],-85.6% (active)
same,outcome,[9],inactive
same,outcome,[10],inactive
same,outcome,[12],inactive
same,outcome,[13],inactive
same,outcome,[15],inactive
same,Potency,[16],31.6 µM (active)
same,outcome,[17],inactive
CC[C@@]1(O)C(=O)OCc2c1cc1n(c2=O)Cc2cc3c(CN(C)C)c(O)ccc3nc2-1,Potency,[18],> 46 µM
same,Potency,[19],> 9.22 µM
same,"activity change, negative = inhibition",[1],4.05% [at 11.4 µM]
same,Potency,[20],inactive
